The values below come from the supplement of paper PMC6555819.

What all share (assay): PBM binding z-score (relative to random genomic background probes); higher = stronger binding; sequences stand for … in GC…GCGATTGACAGCGTAGAATGAAGG
Experiment [1] relates to LXRa:RXRa (NR concentration 270 nM, RXRa partner concentration 90 nM). Put shortly:
(§1)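 Antibodies against each partner of ligand-free nuclear receptor dimers (one per run) detected binding on custom Agilent 4×180K protein-binding microarrays after 1 h incubation. The double-stranded probes had 34-nt variable regions carrying direct-repeat seeds, single-nucleotide variants, half-site ablations and random human genomic background sequences. Binding z-scores, from regression-normalized fluorescence, use the random background probes as reference.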

Experiment [2] has as its system LXRa homodimer (NR concentration 270 nM). Put shortly:
as §1

Experiment [3] has as its system LXRb homodimer (NR concentration 270 nM). Put shortly: as §1
The subject of experiment [4] is PPARa:RXRa (NR concentration 270 nM, RXRa partner concentration 90 nM). The method, boiled down: as §1
Experiment [5] concerns PPARg:RXRa (NR concentration 180 nM, RXRa partner concentration 90 nM). The method, boiled down: as §1
Experiment [6] concerns PPARg:RXRa 270nM:90nM, anti-RXR (NR concentration 270 nM, RXRa partner concentration 90 nM). Put shortly:
as §1

Experiment [7] concerns PPARg:RXRa 30nM:10nM, anti-RXR (NR concentration 30 nM, RXRa partner concentration 10 nM). Put shortly:
as §1

Experiment [8] relates to PPARg:RXRa 90nM:30nM, anti-RXR (NR concentration 90 nM, RXRa partner concentration 30 nM). The method, boiled down: as §1
In experiment [9] the test system is PPARg:RXRa DBDmut IVT, anti-RXR (DBD mutation: RXRa K156A/R161A, NR concentration 270 nM, RXRa partner concentration 90 nM). Put shortly: as §1
The test system of experiment [10] is PPARg:RXRa IVT, anti-PPARg (NR concentration 270 nM, RXRa partner concentration 90 nM). The method, boiled down: as §1
The test system of experiment [11] is PPARg DBDmut:RXRa IVT, anti-PPARg (DBD mutation: PPARg1 K132A/R137A, NR concentration 270 nM, RXRa partner concentration 90 nM). The method, boiled down: as §1
Experiment [12] deals with PPARg DBDmut IVT, anti-PPARg (DBD mutation: PPARg1 K132A/R137A, NR concentration 270 nM). Put shortly:
as §1

Experiment [13] deals with PPARg homodimer (NR concentration 180 nM). The method, boiled down:
as §1

The test system of experiment [14] is PXR:RXRa (NR concentration 270 nM, RXRa partner concentration 90 nM). Put shortly:
as §1

Experiment [15] relates to PXR homodimer (NR concentration 270 nM). The method, boiled down: as §1
Experiment [16] deals with RARa:RXR (NR concentration 270 nM, RXRa partner concentration 90 nM). Put shortly: as §1
Experiment [17] concerns RARa homodimer (NR concentration 270 nM). The method, boiled down: as §1
The subject of experiment [18] is RARb:RXRa (NR concentration 270 nM, RXRa partner concentration 90 nM). Put shortly:
as §1

The subject of experiment [19] is RARb homodimer (NR concentration 270 nM). Put shortly: as §1

As to ATCGAAAGGTCGAAGGTGCGTATACCCACCCGAA, the PBM binding z-score is 3.22 in [1]; 0.0571 in experiment [2]; 0.0928 in experiment [3]; 4.12 in [4]; 3.21 in experiment [5]; 3.25 in experiment [6]. The PBM binding z-score in experiment [7] was 1.01; in experiment [8] it was 2.44; in [9], -0.0152; in [10] it was 1.39; in experiment [11], 0.552; in experiment [12], 0.658. Besides, the PBM binding z-score is 0.794 in [13]; 2.17 in [14]; -0.19 in experiment [15]; 3.01 in experiment [16]; 0.303 in [17]; 3.68 in experiment [18]. In addition, in experiment [19], the PBM binding z-score amounted to 2.42.

For GCTGCTAGGTCAACTGATGGTCAACTAAAGCTCG, the PBM binding z-score worked out at 3.47 in experiment [1]; 0.653 in [2]; 0.415 in [3]; 3.72 in [4]; 3.01 in experiment [5]; 3.06 in experiment [6]. Also, the PBM binding z-score in experiment [7] was 0.746; in [8], 2.31; in [9], 4.87; in experiment [10] it was 4.19; in experiment [11], -0.672; in [12], 0.0374. For the same sequence, the PBM binding z-score is 2.3 in experiment [13]; 2 in experiment [14]; -0.565 in experiment [15]; 0.323 in experiment [17]; 4.29 in [18]; 3.7 in experiment [19].

Take CGAACGAGGTCATTGACAGGACAGTGAATAGTAA: the PBM binding z-score turned out to be 6.11 in [1]; 1.41 in experiment [2]; 1.44 in experiment [3]; 6.82 in experiment [5]; 6.46 in [6]; 3.58 in experiment [7]. Also, the PBM binding z-score in [8] worked out at 6.21; in [9], 5.35; in experiment [10], 5.72; in experiment [11], 2.22; in experiment [12], 0.785; in [13], 3.3. Moreover, the PBM binding z-score in [14] came to 5.28; in experiment [15] it was 3.11; in experiment [16], 5.46; in experiment [17], 0.884; in experiment [18], 4.82; in experiment [19], 3.73.

Take CAAACTAGGTCAAGGTCTAAGTCGGTTTGTGCCA: the PBM binding z-score in experiment [1] was 2.44; in experiment [2] it was 0.318; in experiment [3], 0.246; in experiment [4] it was 4.92; in experiment [5] it was 8.27; in experiment [6] it was 7.05. Moreover, the PBM binding z-score in [7] amounted to 5.25; in [8], 6.46; in experiment [9], 8.12; in [10], 8.57; in experiment [11], 4.39; in [12] it was 3.12. In addition, the PBM binding z-score in experiment [13] was 2; in experiment [14], 1.67; in experiment [15], 0.201; in [16], 2.3; in experiment [17], 0.357; in [18], 4.24. This sequence registered a PBM binding z-score in [19] of 3.49.

Regarding TCTGCTAGGTCATCGATGGTCAGCTAATCTGCTA, the PBM binding z-score in [1] is 3.21; in [2], -0.333; in experiment [3], -0.256; in experiment [5] it was 1.74; in experiment [6] it was 3.32; in experiment [7] it was 1.82. Besides, the PBM binding z-score in experiment [8] was 2.45; in experiment [9], 3.54; in experiment [10] it was 4.24; in experiment [11], 0.105; in experiment [12], -0.541; in experiment [13] it was 0.22. Moreover, the PBM binding z-score in experiment [14] was 1.81; in [15] it was -0.703; in [16], 2.07; in [17] it was -1.04; in experiment [18], 4.02; in experiment [19], 3.19.

AATAAAGGGTCATCGTAGGCCAGAGTACGCACAG: the PBM binding z-score in experiment [1] is 6.44; in [2], 3.35; in [3] it was 2.31; in [4], 5.96; in experiment [5], 7.14; in experiment [6], 6.58. The PBM binding z-score in [7] came to 3.39; in experiment [8] it was 5.44; in experiment [9], 3.16; in [10], 4.41; in [11], 1.5; in [12] it was 1.46. The PBM binding z-score in experiment [13] is 5.38; in [14], 5.11; in experiment [15], 1.02; in [16] it was 5.67; in [17], 3.37; in [18], 5.11. In experiment [19], this sequence yielded a PBM binding z-score of 4.11.

On to GCTTAAGGGTCAAAGGTTATAGCATGAATAGAAT, for which the PBM binding z-score in [1] came out at 6.57; in experiment [2], 1.93; in experiment [3], 1.36; in [4], 7.18; in [5], 11.7; in experiment [6], 9.09. Moreover, the PBM binding z-score in experiment [7] was determined as 8.73; in experiment [8] it was 9.85; in [9], 3.81; in experiment [10] it was 5.94; in experiment [11], 2.24; in experiment [12], 1.36. Moreover, the PBM binding z-score in experiment [13] worked out at 4.8; in experiment [15] it was 0.657; in experiment [17] it was 1.94; in [19], 4.32.

With CGAACTAGGTCGAGGACAGTGAATCTCCGCACGC, the PBM binding z-score in experiment [1] was -0.0944; in experiment [2], -0.716; in [3] it was -0.651; in [4] it was 1.75; in experiment [5] it was 2.03; in experiment [6], 1.98. Moreover, the PBM binding z-score was 0.0747 in experiment [7]; 1.23 in experiment [8]; 5.71 in experiment [9]; 5 in [10]; 0.082 in [11]; -0.0951 in [12]. The PBM binding z-score in experiment [13] was -0.11; in experiment [14] it was -0.012; in [15], -0.207; in experiment [16] it was 0.419; in experiment [17], -0.18; in experiment [18], 1.64. The same sequence had a PBM binding z-score in [19] of 1.18.
